Not all results are given here.
aSyn 5UTR act – Activators via SNCA 5'UTR binding, MLPCN; 7.1% of 300,000 active; activity score, % (tested at 7.5 µM), hits read low; alpha-synuclein 5'UTR reporter, activators screen; in the data active = activity score below about -60%
Large screens that a line does not name were inactive.

O=C(N/N=C/c1cccc2ccccc12)c1cccs1	aSyn 5UTR act -164
Cc1ccc(-c2cc3ccccc3nc2N)cc1	aSyn 5UTR act -93
CC1=NN(c2ccccc2)C(=O)/C1=C\C=C\c1ccccc1	aSyn 5UTR act -127
c1ccc(-n2cnnc2SCc2nc3ccccc3s2)cc1	aSyn 5UTR act -145.8
O=C(NCc1ccco1)c1cc(-c2ccc(Cl)cc2)on1	aSyn 5UTR act -130
O=C(Nc1cccc(Cl)c1)Nc1ccccc1C(=O)O	aSyn 5UTR act -119.7
C#C[C@]1(O)CC[C@H]2[C@@H]3CCc4cc(OC)ccc4[C@H]3CC[C@@]21C	aSyn 5UTR act -70.2
COc1ccc2c(c1)Cc1sc(NC(=O)c3ccccc3)nc1-2	aSyn 5UTR act -223
Cc1ccc(C(=O)N/N=C/c2ccc(-c3cccc(C(F)(F)F)c3)o2)cn1	none
N#Cc1c(/N=C/c2cccs2)sc2c1CCC2	aSyn 5UTR act -88
O=C(Nc1ccccc1C(F)(F)F)c1cc(-c2ccco2)on1	aSyn 5UTR act -127
CCOCC(=O)Nc1cccc(-c2nc3cccnc3s2)c1C	aSyn 5UTR act -63
O=C(NCCOc1ccccc1)C1CCCCC1	aSyn 5UTR act -88.8
Cc1ccc(S(=O)(=O)Nc2cccc(-c3ccc(N4CCCCCC4)nn3)c2)cc1C	aSyn 5UTR act -117.3
CCCCOC(=O)Nc1cccc(C(=O)OCC)c1	aSyn 5UTR act -68
O=C(CCCC(=O)c1ccc(O)cc1)c1ccc(O)cc1	aSyn 5UTR act -71
COc1ccc(OC)c(NC(=O)c2[nH]c(C)c(C(C)=O)c2C)c1	aSyn 5UTR act -85.0
CC(=O)NNc1ncnc2c1cnn2-c1ccc(C)c(Cl)c1	aSyn 5UTR act -69
Cc1ccc(C2=NNC3(CCOC(C)(C)C3)S2)cc1 (stereo unspecified)	aSyn 5UTR act -164
O=C(Nc1ccc(N2CCOCC2)cc1)c1cn2ccccc2n1	none
CCC(c1nnc(SCc2nc3ccccc3s2)n1Cc1ccccc1)N(C)C (stereo unspecified)	aSyn 5UTR act -100.5
O=C(N/N=C(\c1ccccc1)c1cccnc1)c1cccc(F)c1	none
CCSc1nnc(NC(=O)NC2CCCCC2)s1	aSyn 5UTR act -64.1
O=C(Nc1cc(Cl)ccc1Cl)c1noc2c1CCCC2	aSyn 5UTR act -67
C=CCn1c(SCc2csc(-c3ccc(Cl)cc3)n2)nnc1-c1ccccc1OC	aSyn 5UTR act -64
C/C(=N\Nc1ccc(C(F)(F)F)cn1)c1ccncc1	aSyn 5UTR act -148.1
COC(=O)c1ccc(NC(=O)c2ccc(C)cc2)o1	aSyn 5UTR act -75
Cc1ccc(N2CN=c3s/c(=C\c4ccccn4)c(=O)n3C2)cc1	aSyn 5UTR act -63.1
CCCOc1cccc(C(=O)Nc2ccc(Br)cc2F)c1	aSyn 5UTR act -161
Cc1ccc2nc(/C(C#N)=C\c3ccc(N4CCOCC4)o3)[nH]c2c1	aSyn 5UTR act -231.3
CCCCCn1nc(C)c(/C=N/NC(=O)c2ccoc2C)c1C	aSyn 5UTR act -171
Cc1ccc2cc(CN(CC3CCCO3)S(=O)(=O)c3ccc4c(c3)OCCO4)c(=O)[nH]c2c1C (stereo unspecified)	aSyn 5UTR act -108
Brc1cccc(OCCSc2ncccn2)c1	aSyn 5UTR act -69
COc1nc(-c2ccccc2)ccc1-c1noc(-c2ccco2)n1	aSyn 5UTR act -168
CC1(C(=O)N2CCN(Cc3ccccc3Cl)CC2)CC1(Cl)Cl (stereo unspecified)	aSyn 5UTR act -71
COc1ccc(Cc2nc3ccc(C(=O)N4CCCC4)cc3o2)cc1	aSyn 5UTR act -155.1
CC(=O)c1sc(NC(=O)c2cc(=O)c3ccccc3o2)nc1C	aSyn 5UTR act -81.2
CCN(Cc1cnn(C)c1)C(=O)c1cc(COc2ccc3c(c2)CCCC3)on1	aSyn 5UTR act -72.7
CCOc1ccc(Nc2nc(N)nc(CCl)n2)cc1	none
Clc1ccccc1-c1nnc2sc(-c3ccc4c(c3)OCO4)nn12	aSyn 5UTR act -91
CNC(=S)Nc1cccc(C(=O)OC)c1	aSyn 5UTR act -91
CC1CCN(Cc2nc(-c3ccccc3)no2)CC1	aSyn 5UTR act -190.3
CC(C)(C)C(=O)CSc1ncnc2c1cnn2-c1ccccc1	aSyn 5UTR act -162
C=CCn1c(SCc2ccc(C#N)cc2)nnc1-c1cccc(OC)c1	none
Cc1cc(NC(=O)c2cc(-c3ccco3)on2)nn1Cc1ccc(Cl)cc1	aSyn 5UTR act -71
CC1Oc2ccccc2N(CC(=O)NCc2ccc3c(c2)OCO3)C1=O (stereo unspecified)	aSyn 5UTR act -106
Oc1ccc(/C=N/Nc2ccc(C(F)(F)F)cn2)cc1	aSyn 5UTR act -280.1
C(=C\c1nc(-c2ccncc2)no1)/c1ccccc1	aSyn 5UTR act -131.8
CN1N=C2c3ccccc3CCC2C1c1ccc(Cl)cc1 (stereo unspecified)	aSyn 5UTR act -101
CCC(C)N1C(=O)S/C(=C/c2ccc3c(c2)n(C)c(=O)n3C)C1=O (stereo unspecified)	aSyn 5UTR act -69
Cc1c(-c2ccc(Br)cc2)nc2ccccn12	aSyn 5UTR act -180.6
c1ccc(Cn2cc(CSc3ccccc3)nn2)cc1	aSyn 5UTR act -137

Screening results as filed in PubChem BioAssay.
